PAX8 inh HTS: inhibitors of PAX8 transcriptional activity in RMG-I cells; RMG-I TPO-luciferase reporter, SteadyGlo, 24 h; inhibition, % at 12.6 µM; hit rate 1.2% among 360,000; AID 652154;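 active = mean replicate inhibition at least 60% with every replicate also reaching 60%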;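 note: luciferase light reporting Pax8 driven TPO promoter activity; plate controls were median of neutral control wells for no effect and mitoxantrone controls for full effect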
TWEAK Fn14 block: inhibitors of TWEAK-Fn14 interaction signaling. AID 1159606. TWEAK-stimulated Fn14 reporter cells, luciferase luminescence, 8 h. inhibition, % at 10 µM. hit rate 2% among 360,000; in the data active = inhibition above about 50%
EWS-Fli block: inhibitors of EWS/Fli oncoprotein transcriptional activity | A673 NR0B1-luciferase reporter, viability-normalised | inhibition, % at 12.6 µM | hit rate 0.67% among 350,000;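 active = mean inhibition of at least 50% after viability correction, with every replicate also passing that limit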;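 note: firefly luciferase signal divided by Alamar Blue viability fluorescence both relative to DMSO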
TROY NFkB inh: inhibitors of TROY-dependent NF-kB signaling; Q293 LMP1-TROYcd NF-kB luciferase reporter, 4 h; inhibition, % at 10 µM; hit rate 0.98% among 360,000; AID 1347056;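 active = compounds whose plate-normalised and pattern-corrected inhibition of the luciferase reporter signal at the single screening dose is 50% or more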
LGR2 antag: blocks bursicon-induced cAMP signaling via Drosophila LGR2; HEK293 LGR2, CRE-luciferase, bursicon-stimulated, 4 h; inhibition, % at 9.99 µM; hit rate 0.35% among 380,000; AID 720647;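 active = drop in luminescence signal, shown as inhibition above about 50% in the replicate tests, limit read from the data, passing the limit was not always enough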;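 note: agonist challenge used bursicon conditioned medium at about half maximal strength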
LMP1 NFkB inh: Epstein-Barr LMP1 NF-kappaB reporter inhibition; AID 504558; inhibition, % at 12.5 µM; LMP1-induced NF-kappaB luciferase reporter cells, luminescence; hit rate 0.69% among 350,000; in the data active = inhibition above about 41%;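 note: 0% = neutral control wells and 100% = reference inhibitor control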
An asterisk follows results filed as active; ? = inconclusive; · = not tested or not shown. Hits are enriched below; roughly 3.1% of the tested compounds scored in any of these assays.

SMILES	PAX8 inh HTS	TWEAK Fn14 block	EWS-Fli block	TROY NFkB inh	LGR2 antag	LMP1 NFkB inh
C/C=C/c1ccc2c(c1)O[C@@H](CN(C)S(=O)(=O)c1ccc(C)cc1)[C@@H](C)CN([C@H](C)CO)S2(=O)=O	·	·	-4	·	11	·
CO[C@H]1CN(C)C(=O)c2cc(NC(=O)NC3CCCCC3)ccc2OC[C@H](C)N(C)C[C@@H]1C	-2	·	-2	·	-5	·
Clc1ccccc1C1=Nn2c(nnc2-c2ccncc2)SC1	·	64*	·	49	·	56*
COc1ccc(N(C(=O)c2ccncc2)S(=O)(=O)c2ccc3c4c(cccc24)C(=O)N3C)cc1	-5	34	2	64*	72*	-1
Cc1ccc(NC(=O)O/N=C/c2c(C)nn(C(C)(C)C)c2C)cc1Cl	58	103*	76*	82*	99*	75*
CCOC(=O)N1CCC(N2C(=O)c3ccccc3C2Nc2cc(OC)c(OC)c(OC)c2)CC1 (stereo not drawn)	·	-2	2	9	-3	7
Cc1cc(NC2CCCC2)n2nc(C)c(-c3ccccc3)c2n1	-48	-31	-58	-31	-40	-23
COc1ccc(NC(=O)CN(C)C(=O)c2cccnc2Sc2ccc(C)c(C)c2)cc1	-2	-16	5	-14	11	-10
C[C@H](CO)N1C[C@H](C)[C@@H](CN(C)Cc2ccc3c(c2)OCO3)OCCCC[C@H](C)Oc2ccc(N(C)C)cc2C1=O	-6	·	4	·	25	·
COc1ccccc1-c1ccc2c(c1)[C@H]1[C@H](CCN1C(=O)C1CCC1)[C@@H](CO)N2	42	·	4	·	-6	·
CC(/C=N/n1c(-c2ccc(Cl)cc2)n[nH]c1=S)=C\c1ccco1	3	19	15	10	-5	3
CCCCCn1ccc(=N)cc1	·	20	·	20	·	13
Cc1ccc(-c2nc3cc(C)ccc3o2)cc1	·	84*	·	65*	·	-12
O=C(N/N=C/c1ccncc1)c1cc2c(ccc3ccccc32)o1	·	2	·	·	·	-6
Cn1c(SSc2ccc(-c3cccnc3)n2C)ccc1-c1cccnc1	-5	69*	15	49	-7	6
CCC(=O)N1CCc2cc(S(=O)(=O)CCC(=O)NCc3ccco3)ccc21	-2	101*	-6	10	-6	2
O=C(Nc1ccc(Cl)c([N+](=O)[O-])c1)C(Sc1ccccc1)c1ccccc1 (stereo not drawn)	54	94*	10	55*	45	21
Cc1ccc2ncnc(Nc3ccccc3)c2c1	-29	11	-1	2	1	1
C[C@H](CO)N1C[C@H](C)[C@H](CN(C)S(=O)(=O)c2ccc(Cl)cc2)Oc2ccc(NC(=O)Nc3ccc(F)cc3)cc2CC1=O	74*	·	31	·	9	·
NC(=O)c1cccc(-c2coc3c(C(=O)NCc4cccnc4)cccc23)c1	1	18	5	3	0	·
COc1ccc(CN2[C@@H]3CN(C(=O)c4ccccc4)c4ccccc4[C@@H]3[C@@H]2CO)cc1	12	·	0	·	2	·
CN1c2ccc(-c3ccccc3)cc2[C@@H]2[C@@H](CCN2C(=O)c2ccccn2)[C@H]1CO	-79	·	-94	·	-6	·
Cc1cc(C(=O)Nc2cccc3c2O[C@H](CN(C)C(=O)NC(C)C)[C@@H](C)CN([C@H](C)CO)C3=O)n(C)n1	-11	·	-9	·	12	·
Clc1ccc(-c2nc3ccccc3nc2-c2ccccc2)cc1	4	28	3	-5	-4	2
Cn1ccc2c(-c3cccc(C=O)c3)cc3c(c21)C1CCC3C1 (stereo not drawn)	-23	48	-7	65*	·	·
SMILES	PAX8 inh HTS	TWEAK Fn14 block	EWS-Fli block	TROY NFkB inh	LGR2 antag	LMP1 NFkB inh
O=C(OCc1nc2ccc(Cl)cc2n1CCO)c1ccc(O)cc1	10	67*	7	77*	-3	3
NS(=O)(=O)c1ccc(NCc2c(F)cccc2Cl)cc1	·	6	·	-48	·	-1
C/C(=N\NC(=O)C1CCCC1)c1ccc(Cl)c(Cl)c1	-1	-53	-24	-32	-18	-2
COc1ccc(/C=N/Nc2cc(C)nc3c(C)cccc23)cc1	16	-115	67*	-71	3	-4
O=C(Nc1nnc(SCC(=O)N2CCCc3ccccc32)s1)c1cccc2ccccc12	11	-12	88*	-25	22	1
CC(C)Oc1ccc(C(=O)Nc2nnc(SCC(=O)N3CCOCC3)s2)cc1	70*	50*	60*	-8	74*	70*
CCCCNC1C(CC)C(CCC)C(C#N)(C#N)C1(C#N)C#N (stereo not drawn)	·	56*	·	17	·	24
COc1ccc(/C=C2/SC(=S)N(CCC(=O)O)C2=O)cc1	·	85*	·	39	-55	33
CCOCCOC(=O)c1[nH]c2c(c1C)C(=O)CC(c1ccccc1)C2 (stereo not drawn)	82*	-11	?	15	-4	5
CC(C)n1cnc2cc(NCc3nc4ccccc4n3C)ccc21	-14	60*	-70	67*	-15	-36
Cc1nc2nc[nH]c2cc1Br	·	67*	·	·	·	7
C=CCN1CCN(C(=O)CCc2ccccc2)CC1	9	-1	2	8	4	87*
CC(=O)c1c(O)cc2c3c1OC(C)(C)C1CCC(C)(CC31)O2 (stereo not drawn)	-2	79*	-3	34	38	10
O=C(NCc1cccc(Cl)c1)c1cccc2c(-c3cccnc3)coc12	-7	90*	9	56*	5	·
Cc1nn(-c2ccccc2)c2[nH]c(=O)c(CNc3ccc4c(c3)OCCO4)cc12	-7	58*	·	66*	·	2
CC(Sc1ccc(Cl)cc1)C(=O)Nc1ccc2c(c1)OCO2 (stereo not drawn)	4	-7	·	-22	·	-2
